Experimental data published in PubChem BioAssay AID1822 (The Scripps Research Institute Molecular Screening Center, 2009).
Screen size: about 290,000 compounds; about 3,500 (1.2%) were called active. The sample holds actives, similar compounds and a random draw of the others, so the mix is not that of the screen. A number with no mark means an inactive call.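 Rule for the calls: active = inhibition above the campaign mean inhibition over all tested compounds plus 3 SD (cut at about 28% in these data); inactive = the rest.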

test system: M18 aspartyl aminopeptidase (Plasmodium falciparum 3D7); assay: inhibition of P. falciparum M18 aminopeptidase – biochemical, QFRET, recombinant enzyme, primary screen (AID 1822); conditions: recombinant PfM18AAP, H-Glu-NHMec fluorogenic cleavage; at 7.35 µM; stronger effect = higher value;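 note: 0% = plate median of test compound wells and 100% = 2 mM ZnCl2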

SMILES	inhibition
CCCc1nnc(NC(=O)CCC(=O)N2CCN(S(=O)(=O)c3ccc(OC)cc3)CC2)s1	3.89%
CC(=O)Oc1ccc(-c2cccc(C(=O)N3CCCCC3)c2)cc1	0.56%
COc1ccc2nc(Nc3nc(-c4ccncc4)cs3)sc2c1	-1.76%
N#Cc1cccc(CSc2ncnc(N)n2)c1	3.53%
CC1CCN(S(=O)(=O)c2ccc3[nH]c(=O)ccc3c2)CC1	-0.17%
CCc1ccc(Nc2nnc(SCC(=O)c3ccc4c(c3)NC(=O)CO4)s2)cc1	3.56%
O=C(Nc1cccc([N+](=O)[O-])c1)Nc1ccc(Cl)cn1	-7.59%
N#CCC(=O)N/N=C/c1ccc(SCC(=O)Nc2ccccc2)o1	34.6% (active)
CC(C)(C)N(Cc1ccccc1)C(=O)c1ccncc1	2.34%
O=C(N/C(=C\c1ccc([N+](=O)[O-])cc1)C(=O)N1CCOCC1)c1cccc(Br)c1	0.07%
CCN(CC)c1ccc2oc(=O)c(C)nc2c1	55.5% (active)
NC(=O)c1c(Nc2nc3c(F)cccc3s2)sc2c1CCCC2	49.1% (active)
COc1ccc(S(=O)(=O)N2CCC(C(=O)NCCC(=O)NCc3cccc(OC)c3)CC2)cc1	-4.58%
CN(C)S(=O)(=O)c1cccc(NC(=S)NCc2ccc3c(c2)OCO3)c1	-10.4%
CCOc1ccccc1N1C(=O)CC(Sc2nccc(C)n2)C1=O (stereo unspecified)	-4.13%
COc1ccc(C(C(=O)NC(C)(C)C)N(Cc2ccc(F)cc2)C(=O)CCC(=O)Nc2cc(C)on2)cc1 (stereo unspecified)	-7.57%
Cc1cc2oc(=O)cc(CN(C)Cc3ccc(OC(F)F)cc3)c2cc1Cl	-5.26%
CC(=O)N1CCN(CC(c2ccccc2)c2ccccc2)CC1	-8.35%
O=S(=O)(NC1CC1)c1ccc(F)c(F)c1	-0.16%
COc1cc(/C=N/Nc2nn3cnnc3c3ccccc23)cc(OC)c1OC	43.6% (active)
COc1cc(Cl)ccc1OCc1cc(C(=O)N2CC[C@@H]3CCCC[C@H]3C2)no1	-8.61%
COc1cccc(N(CC(=O)NCc2ccccc2)C(=O)CCC(=O)Nc2nccs2)c1	-7.44%
Cc1cc2c(C)nc(N/N=C/c3ccccc3)nc2o1	37.1% (active)
CCOC(=O)C1CCCN(S(=O)(=O)c2ccc3c(c2)C(C)(C)C(=O)N3C)C1 (stereo unspecified)	7.85%

SMILES	inhibition
NS(=O)(=O)c1ccc(CCNC(=O)c2nc(CS(=O)(=O)c3ccc(Cl)cc3)no2)cc1	-4.83%
Cc1cc(NC(=O)CCC(=O)N(CC(=O)NC2CCCC2)c2ccc(F)cc2)no1	1.92%
c1cnc(N2CCN(c3ccc4ccccc4n3)CC2)nc1	-7.11%
Cc1cc(C)n2nc(CNS(=O)(=O)c3c(F)c(F)c(F)c(F)c3F)nc2n1	2.95%
O=C(Nc1ccnn1C1CCN(Cc2cccc(OCCO)c2)CC1)C1CCCC1	-3.2%
COc1ccc(S(=O)(=O)Nc2ccc(S(=O)(=O)N3CCCCC3)cc2)cc1OC	4.79%
O=C(COc1ccc([N+](=O)[O-])cc1Cl)Nn1cnnc1	33% (active)
COc1ccccc1NC(=O)c1ccc(N2CC3CC(C2)c2cccc(=O)n2C3)c(NC(=O)c2cccnc2)c1 (stereo unspecified)	29.5% (active)
O=C(NNc1c2ccccc2nc2ccccc12)c1cc2ccccc2cc1O	1.24%
Cc1[nH]n(-c2ccccc2)c(=O)c1/C=N/NC(=O)c1ccoc1C	-3.48%
COC(=O)c1ccccc1Sc1c(/C=N/OCc2ccc(Cl)cc2)c(C(F)(F)F)nn1C	2.22%
Cc1ccc2occ(/C=N/NC(=O)c3ccccc3C)c(=O)c2c1	6.11%
CCC(O)CNc1nc(-n2nc(C)cc2C)nc2sc3c(c12)CC(C)(C)OC3 (stereo unspecified)	-1.41%
NS(=O)(=O)c1ccc(Nc2nc(-c3ccccc3)cs2)cc1	2.74%
c1ccc2sc(NN=C3CCCC3)nc2c1	43.7% (active)
Cc1cc(C)c([N+](=O)[O-])cc1-c1ccc(/C=N/NC(=O)c2nonc2N)o1	4.59%
Cc1ccc(OCc2n[nH]c(=S)n2-c2ccc(C)cc2)cc1	14.1%
CCCc1nc2ccccc2c(=O)n1NC(=O)c1c(O)c2ccccc2[nH]c1=O	-1.38%
COc1cccc(CN2CCN(Cc3ccc4cccc(F)c4n3)CC2CCO)c1 (stereo unspecified)	2.05%
CCOC(=O)c1cc(Sc2ccccc2N)cc(C(=O)OCC)n1	10.8%
Cc1cc(NC(=O)CSc2nnc(-c3ccc(Cl)s3)o2)no1	21.4%
O=C1CSC(=S)N1c1ccc(O)cc1	8.71%
CCc1ccc(C(=O)COC(=O)c2ccco2)cc1	1.62%
CCOc1ccc(C(=O)Nc2ccc(S(=O)(=O)NCC3CCCO3)cc2)cc1OCC (stereo unspecified)	-11.8%

SMILES	inhibition
C/C(Cc1ccccc1)=N\NC(=O)CNC(=O)c1ccccc1Cl	6.33%
CC(C)C1N=C2c3ccccc3N=C(SCC(=O)c3ccc(O)c(O)c3)N2C1=O (stereo unspecified)	55.1% (active)
O=C(Nc1cccc(O)c1)c1ccc(C(=O)c2ccccc2)o1	-0.92%
CC(=O)Nc1ccc(N2CCOCC2)c(C(=O)Nc2cccc(C)c2)c1	4.11%
N#Cc1ccccc1-n1c(N)c(C(=O)N2CCCC2)sc1=S	29.2% (active)
CC(C)(C)c1ccc(CN2C(=O)c3ccccc3S2(=O)=O)cc1	7.13%
CCN(CC)S(=O)(=O)c1cc([N+](=O)[O-])ccc1N=Nc1c(O)n(C)c2ccccc12	-3.78%
O=C1CCN(CCc2ccccc2)CCN1CCOc1ccccc1	1.32%
O=c1[nH]c(NCCO)nnc1Cc1ccc(Cl)cc1	5.33%
COc1ccc(CC(=O)Nc2nc(-c3ccc(F)c(F)c3)cs2)cc1OC	0.44%
Oc1ccc(-n2nnnc2SCc2c(F)cccc2Cl)cc1	9.59%
O=C(Nc1cccnc1)c1cc(Cl)ccc1Cl	-0.24%
S=C(NCCCc1ccccc1)Nc1ccc(Br)cc1	-6.24%
S=C(c1ccccc1)N1CCCC1	-1.81%
CCCC(C(=O)NC1CCCC1)N(C(=O)Cn1nnc(-c2ccc(C)o2)n1)c1cccc(O)c1 (stereo unspecified)	-0.55%
C[C@H](C(=O)CC(=O)OC(C)(C)C)[C@H](O)c1ccc(C(F)(F)F)cc1	2.4%
Cn1c(=O)[nH]c(=O)c2c1[nH]c(=S)n2Cc1ccccc1	51.6% (active)
COc1ccc(OCC(=O)Nc2nnc(-c3ccco3)s2)cc1	29.5% (active)
O=C(CN1C(=O)COc2ccc(Cl)cc21)Nc1ccc(N2CCOCC2)cc1	-12.7%
COc1cc(Br)cc(/C=N/c2ncn[nH]2)c1O	61.7% (active)
COc1cccc2sc(NNC(=O)c3nc4ccccc4s3)nc12	30.1% (active)
COc1ccccc1NC(=O)c1ccc2nc(N3C(=O)CCC3=O)sc2c1	-4.36%
O=C1C2CCCN2C(=O)N1CCCCN1CCN(c2cccc(C(F)(F)F)c2)CC1 (stereo unspecified)	-6.19%
CCn1cc(CCC(=O)NCc2ccc(F)cc2)c2ccccc21	-10.5%

SMILES	inhibition
Nc1ccccc1SC(C[N+](=O)[O-])c1ccccc1 (stereo unspecified)	14.1%
CCc1cccc(C)c1NC(=O)CSc1nnc(-c2ccco2)n1N	3.63%
CC1CCC(NS(=O)(=O)c2ccc3c(c2)n(C)c(=O)c(=O)n3C)CC1 (stereo unspecified)	-14%
Oc1ccc(Cl)cc1/C=N/c1nc2ccccc2[nH]1	0.82%
Cc1ccc2c(c1)N(CC(=O)N1CCOCC1)C(=O)CO2	-1.57%
O=C(CN1C(=O)c2cccnc2Oc2ccc(Cl)cc21)Nc1ccc(F)cc1	-4.17%
O=C(c1cnn(-c2ccc(Cl)cc2)c1)c1ccccc1O	-0.75%
COC(=O)c1c(NC(=O)CCCC(=O)O)sc2c1CCCCC2	29.6% (active)
Cc1cccc(NC(=O)c2sc3nc(N4CCOCC4)c4c(c3c2N)CCCC4)c1	41% (active)
Cc1ccc(-c2n[nH]c(=S)n2/N=C/c2cc3c(cc2[N+](=O)[O-])OCO3)cc1	17.7%
CC(=O)N1CCOc2ccc(S(=O)(=O)N3CCN(c4cccc(C(F)(F)F)c4)CC3)cc21	-2.98%
Cc1csc(NC(=O)NC2(C(F)(F)F)Oc3ccccc3O2)n1	70.8% (active)
COc1ccc(Nc2cc(Sc3ccc(OC)cc3)ncn2)cc1	2.95%
N#Cc1ccc(CSc2ncccn2)cc1	0.4%
O=C(O)C1CCN(c2ccc([N+](=O)[O-])cc2[N+](=O)[O-])CC1	-4.27%
Cc1ccc(S(=O)(=O)NNC(=O)Nc2cccc3ccccc23)cc1	10.5%
CCCn1c2ccccc2c2cnn(CC(=O)NCCCN3CCCCC3CC)c(=O)c21 (stereo unspecified)	2.69%
COc1ccccc1CNS(=O)(=O)CC12CCC(CC1=O)C2(C)C (stereo unspecified)	6.59%
O=C(CSc1ncn[nH]1)Nc1nc(-c2cccc([N+](=O)[O-])c2)cs1	41.6% (active)
CCn1c(CNS(=O)(=O)c2ccc(Cl)cc2)n[nH]c1=S	31.8% (active)
COc1cc(Nc2nc3ccc(Cl)cc3n3cnnc23)cc(OC)c1OC	-5.42%
CCOC(=O)/C(C#N)=C/c1ccc(N2CCCCC2)cc1	0.72%
COC(=O)C1CCN(C(=O)c2ccc3oc(Cc4ccc(Cl)cc4)nc3c2)CC1	6.38%
Cc1nc(N2CCOCC2)c2c(C)c(C(=O)Nc3ccc(C(F)(F)F)cc3)sc2n1	-14.6%
